This is a sample that favours compounds with a hit; in the whole collection about 19% have one here.
TDP1 inh: qHTS Assay for Inhibitors of Tyrosyl-DNA Phosphodiesterase (TDP1). Tyrosyl-DNA phosphodiesterase 1 (Homo sapiens), Q9NUW8. recombinant TDP1, AlphaScreen DNA substrate cleavage. Potency, µM (top dose mostly 130 µM), for inactives: at the highest dose activity change, negative = inhibition, usual class: inhibitors. 350,000 compounds, 0.28% hits. AID 485290, 2010; further: nearly all actives have a fitted effect of over 40% in size
Target sequence (Q9NUW8 whole entry, looked up): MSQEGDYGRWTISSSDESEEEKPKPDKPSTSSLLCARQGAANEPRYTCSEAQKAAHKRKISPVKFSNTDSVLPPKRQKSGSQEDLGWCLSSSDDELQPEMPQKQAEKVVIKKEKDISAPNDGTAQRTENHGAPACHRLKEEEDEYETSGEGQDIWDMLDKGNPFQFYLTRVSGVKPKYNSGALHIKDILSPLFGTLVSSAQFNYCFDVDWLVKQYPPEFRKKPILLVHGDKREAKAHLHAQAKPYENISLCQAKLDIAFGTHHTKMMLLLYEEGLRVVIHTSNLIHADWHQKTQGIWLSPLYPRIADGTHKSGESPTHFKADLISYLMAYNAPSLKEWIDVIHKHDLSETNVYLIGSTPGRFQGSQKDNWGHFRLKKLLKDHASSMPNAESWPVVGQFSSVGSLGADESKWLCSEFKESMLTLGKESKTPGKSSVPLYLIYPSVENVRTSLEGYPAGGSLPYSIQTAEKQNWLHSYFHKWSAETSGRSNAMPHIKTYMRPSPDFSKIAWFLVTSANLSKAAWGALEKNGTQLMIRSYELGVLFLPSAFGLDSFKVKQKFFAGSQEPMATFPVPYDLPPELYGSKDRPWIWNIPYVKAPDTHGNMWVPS
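Compounds were preincubated with Tdp1 (1 nM final) for 15 min at room temperature before substrate (15 nM final) started a 5 min reaction; beads (10 ug/ml final) were then added for 10 min before AlphaScreen detection.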
Gal4-VP16 FLuc: VP16 counterscreen qHTS for inhibitors of ROR gamma transcriptional activity; Drosophila S2 Gal4-VP16 UAS-luciferase, luminescence, 20 h; Potency, µM (top dose mostly 53.6 µM), without a hit: top-dose activity, negative = inhibition, usual class: inhibitors; 310,000 compounds, 3.5% hits;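 further: Gal4-VP16 expression switched on by copper sulfate through the metallothionein promoter; nearly all actives have a fitted effect of over 50% in size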
TDP1 cell CPT: qHTS for Inhibitors of human tyrosyl-DNA phosphodiesterase 1 (TDP1): qHTS in cells in presence of CPT; chicken DT40 Tdp1-/-;hTDP1 cells + 20 nM CPT, ATP luminescence, 48 h; Potency, µM (doses to about 46.2 µM), inactives show at the top dose activity change, negative = growth inhibition, hits mostly inhibitors; 420,000 compounds, 12% hits; further: nearly all actives have a fitted effect of over 55% in size
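Cell growth measured by CellTiter-Glo luminescence after a minimum 48 h, 37 C compound exposure with 20 nM CPT in Tdp1-knockout DT40 cells stably expressing hTDP1, seeded 400/well; qHTS titration format.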
DT40 TDP1 no CPT: qHTS for Inhibitors of human tyrosyl-DNA phosphodiesterase 1 (TDP1): qHTS in cells in absence of CPT. DT40 Tdp1-/- hTDP1 cells, no CPT, ATP luminescence, 48 h. Potency, µM (top dose mostly 46.2 µM), without a hit: at the highest dose activity change, negative = growth inhibition, most hits filed as inhibitors. 420,000 compounds, 15% hits. AID 686978, 2013; further: nearly all actives have a fitted effect of over 55% in size
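Stably hTDP1-transfected Tdp1-null chicken DT40 cells were treated with library compounds minus camptothecin and grown for at least 48 hr at 37 °C, after which cellular ATP was quantified by luminescence.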
RORg inh: qHTS for inhibitors of ROR gamma transcriptional activity; Drosophila S2 Gal4-RORgamma UAS-luciferase reporter, 20 h; Nuclear receptor ROR-gamma (Mus musculus), P51450; Potency, µM (highest dose often 53.6 µM), inactives show at the top dose activity change, negative = inhibition, most hits filed as inhibitors; AID 2551, 2010; 310,000 compounds, 5.4% hits; further: nearly all actives have a fitted effect of over 60% in size
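In this cell-based reporter format, copper sulfate (700 uM final) drives Gal4–ROR gamma fusion expression from a metallothionein promoter in Drosophila Schneider cells; compounds preincubated 1 hr, reporter read after 20 hr at ambient temperature.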
The depositor's hits bear a star; ? = inconclusive; . = no result given; [ ] = another dose, or the depositor's remark. The call rests on the fitted dose curve; in most records, active means well fitted curve in the direction sought with a large enough effect; inconclusive means small, poorly fitted or top-dose-only effect, or another doubt; inactive means no such curve, though single readings can be large; an effect the other way counts as inactive or inconclusive. On the % scale 0 is the no-effect control and ±100 the full control effect; potency means the concentration at half of the fitted maximal effect.

SMILES	TDP1 inh	Gal4-VP16 FLuc	TDP1 cell CPT	DT40 TDP1 no CPT	RORg inh
Cc1ccc(Oc2ccc(C(F)(F)F)cc2[N+](=O)[O-])c([N+](=O)[O-])n1	.	21%	-22%	-20%	20%
COc1ccccc1Nc1nc(N(C)c2ccccc2)nc(N)c1[N+](=O)[O-]	.	-2%	2%	?	-7%
CCN(CC(=O)Nc1cc(Cl)ccc1C)C(=O)CCS(=O)(=O)c1ccc(Cl)cc1	3%	3%	18µM*	?	0%
CCN(C(=O)CN1C(=O)/C(=C/c2ccccc2F)SC1=S)C1CCS(=O)(=O)C1 (centres undefined)	6%	-10%	?	?	10µM*
COc1cc(/C=N/NC(=O)c2ccccc2O)ccc1OC(=O)CC1SC(=O)NC1=O (centres undefined)	3%	4%	-8%	?	-46%
O=C(O)CCC(=O)N1CC=C(c2ccccc2)CC1	1%	-3%	-28%	-3%	10%
O=C(N/N=C/C=C/c1ccccc1)NC1CCCCC1	3%	-5%	18µM*	18µM*	?
CC(C)(C)C1CCC2(CC1)C(Nc1cccc(C(F)(F)F)c1)=NC(=S)N2CC#N (centres undefined)	2%	13µM*	?	?	18µM*
COc1ccc(NS(=O)(=O)c2cccc3cccnc23)cc1	5%	-6%	-21%	-17%	-5%
Cc1cc(C(=O)N/N=C/c2ccc3c(c2)OCO3)c(C)o1	.	1%	-10%	?	?
CCOC(=O)Nc1nc2ccc(Cn3cccc3)cc2[nH]1	.	.	0.82µM*	0.58µM*	.
COc1ccc(OC)c(Nc2nc(NCCCN(C)C)nc(N)c2[N+](=O)[O-])c1	3%	10µM*	4.6µM*	4.6µM*	10µM*
COC(=O)C(Cc1ccc(OC(=O)c2ccccc2C)cc1)N1Cc2ccccc2C1=O (centres undefined)	3%	12%	?	18µM*	?
O=C(/C=C/c1ccc(Br)cc1)NC(=S)NNC(=O)c1ccco1	11%	?	?	18µM*	?
O=[N+]([O-])c1ccc(Cl)c(/C=N/n2c(-c3ccncc3)n[nH]c2=S)c1	-4%	4%	18µM*	?	-6%
CCNC(=O)C1CCN(S(=O)(=O)c2ccc(F)cc2)CC1	2%	0%	?	18µM*	-10%
CCCCn1c(=O)[nH]c(=O)c2c1nc(-c1ccc(-c3ccc(F)cc3)o1)n2C	.	-10%	?	?	-12%
CN1CCN(c2ccccc2NC(=O)c2ccc([N+](=O)[O-])o2)CC1	-1%	?	7.3µM*	9.2µM*	?
CCOc1ccc(CCNC(=O)CCn2c(=O)c3cccn3c3cccnc32)cc1	-8%	.	5%	-25%	.
CCOc1ccc(-n2c(SC(C)C)nc3c(c2=O)SCC3)cc1	9%	?	?	16µM*	?
COc1ccc(N2CCN(C(=O)COc3ccc(Cl)cc3Cl)CC2)cc1	6%	10%	?	?	3%
COc1ccc(-c2cn(-c3ccc(C)c(Cl)c3)c(=S)[nH]2)cc1OC	.	10µM*	?	?	?
CC(=O)Nc1ccccc1-c1nc2ccccc2n(C(C)C(=O)Nc2cccc(C)c2C)c1=O (centres undefined)	6%	.	21µM*	?	.
CC(=O)c1c(C(C)=O)c(C)n(Cc2ccc(Cl)cc2)c1C	8%	-23%	16µM*	18µM*	27%
COc1ccc(NC(=O)c2cc3ccccc3o2)cc1OC	4%	.	-12%	-18%	.
SMILES	TDP1 inh	Gal4-VP16 FLuc	TDP1 cell CPT	DT40 TDP1 no CPT	RORg inh
CC(SCc1ccccc1)C(=O)N/N=C/c1cc2c(cc1Br)OCO2 (centres undefined)	3%	-20%	?	?	27%
N#C/C(=C(O)\C=C\c1ccccc1)c1nc2ccccc2[nH]1	5%	-21%	-18%	?	2µM*
CCN1C(=O)[C@@H]2[C@@H](c3ccc(SC4CCCCC4)c(OC)c3)N3CCC[C@@]3(C(=O)OC)[C@@H]2C1=O	1%	.	23µM*	?	.
CCOc1ccccc1NC(=O)c1cc(S(=O)(=O)NC2CCCC2)ccc1F	0%	.	-19%	?	.
COc1ccc2c(ccc[n+]2[O-])c1	.	.	-3%	7%	.
CC(=O)Nc1ccc(NC(=O)C2(C)CC2(Cl)Cl)cc1 (centres undefined)	5%	-2%	?	18µM*	-6%
COc1ccccc1CNc1ccc(-c2nc(-c3ccncc3)no2)cc1[N+](=O)[O-]	0%	.	-16%	-15%	.
CCN(C[C@H]1N[C@@](C)(C(=O)OC)[C@H]2C(=O)N(Cc3ccccc3)C(=O)[C@@H]12)C(=O)Nc1ccccc1	1%	.	-23%	-17%	.
CCc1nnc(NC(=O)CSc2nccn2Cc2ccccc2)s1	3%	.	?	21µM*	.
COc1ccc(OC)c(Nc2nc(N)c([N+](=O)[O-])c(NC3CCCCC3)n2)c1	.	2%	8.2µM*	?	0%
Cc1c(Cl)cccc1-n1nc(C)c2c(C)cc(=O)n(CC(=O)NCc3ccccc3)c21	5%	.	-21%	-31%	.
COc1ccc(N2C(=O)CC(N3CCN(S(=O)(=O)c4ccc(Cl)cc4)CC3)C2=O)cc1 (centres undefined)	0%	-5%	1%	0%	29%
CCOc1ccc(CCNC(=O)COC(=O)Cn2cnc3ccccc3c2=O)cc1OCC	3%	-6%	-3%	-4%	0%
O=C(CC1SC(=O)N(c2ccccc2)C1=O)Nc1ccccc1 (centres undefined)	0%	?	16µM*	-25%	?
Cc1snc(S(=O)(=O)Cc2ccccc2Cl)c1C#N	-3%	12%	7%	-15%	-7%
O=C1O[C@H](CO)[C@@H](O)[C@H](O)[C@H]1O	.	.	2%	-7%	.
O=C(c1cc(S(=O)(=O)N2CCCCC2)ccc1Cl)N1CCOCC1	2%	-8%	11%	-26%	-17%
CC1CCCCN1C(=O)CSc1nc2ccsc2c(=O)n1Cc1ccccn1 (centres undefined)	7%	1%	?	?	38%
O=C(Nc1ccc(Nc2ccccc2)cc1)c1ccc(Cl)cc1Cl	.	.	15µM*	?	.
COC(=O)c1sc(-c2ccc(Cl)cc2)cc1NC(=O)/C=C/C(=O)O	.	?	5.8µM*	6.5µM*	?
CCOC(=O)N1CCC(n2c(SCC(=O)N3CCCC3)nc3ccccc3c2=O)CC1	8%	-3%	23µM*	18µM*	3%
c1coc(CNc2c3c(nc4ccccc24)CCC3)c1	4%	-2%	16µM*	23µM*	-28%
